# Where “and” joins values, the source holds several entries; their conditions need not be identical. Equal values may be shown once. In all, about 110,000 compounds were measured (“z-score”: median about -0.1, highest 2% from about 2 on). Shown is part of a subset that was picked to be rich in the highest values. Calls of active or inactive are those of the source.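 How the source made its calls: active means z-score in the third read window above 3 or below -3; inactive means the rest.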
# Target: Metabotropic glutamate receptor 8 (Rattus norvegicus) (UniProt P70579)
# Sequence (P70579 whole entry, looked up): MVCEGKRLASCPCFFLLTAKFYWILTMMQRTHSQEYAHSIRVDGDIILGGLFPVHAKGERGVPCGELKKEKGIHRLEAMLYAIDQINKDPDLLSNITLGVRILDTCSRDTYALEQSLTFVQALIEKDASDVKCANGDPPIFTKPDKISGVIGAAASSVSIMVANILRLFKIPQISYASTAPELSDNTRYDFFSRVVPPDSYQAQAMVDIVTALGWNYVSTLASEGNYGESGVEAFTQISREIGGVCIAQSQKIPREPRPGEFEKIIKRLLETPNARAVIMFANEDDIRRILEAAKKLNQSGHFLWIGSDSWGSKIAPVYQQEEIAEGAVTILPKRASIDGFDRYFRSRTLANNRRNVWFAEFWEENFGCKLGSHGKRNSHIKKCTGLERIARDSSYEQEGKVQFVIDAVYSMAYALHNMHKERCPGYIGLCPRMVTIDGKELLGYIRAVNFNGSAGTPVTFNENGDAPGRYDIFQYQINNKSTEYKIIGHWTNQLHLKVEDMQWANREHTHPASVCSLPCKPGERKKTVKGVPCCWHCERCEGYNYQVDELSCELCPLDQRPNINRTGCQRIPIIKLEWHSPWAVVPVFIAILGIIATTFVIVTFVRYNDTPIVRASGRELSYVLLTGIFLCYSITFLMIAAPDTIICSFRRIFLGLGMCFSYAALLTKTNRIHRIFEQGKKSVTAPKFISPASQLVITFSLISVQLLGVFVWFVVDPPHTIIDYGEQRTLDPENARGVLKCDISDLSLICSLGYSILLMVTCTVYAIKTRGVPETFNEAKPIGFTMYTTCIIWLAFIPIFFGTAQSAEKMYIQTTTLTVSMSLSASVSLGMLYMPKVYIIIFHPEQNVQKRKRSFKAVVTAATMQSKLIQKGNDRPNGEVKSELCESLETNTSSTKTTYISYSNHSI
# Assay: rat mGluR8 modulators via GIRK flux, primary screen, cell-based, thallium flux, HTS (AID 488969)
# Settings: HEK293 rat mGluR8, GIRK (G protein-gated inwardly rectifying potassium channel) thallium flux, FluoZin2; at 10 µM; stronger effect = higher value; submaximal glutamate (EC20) added with thallium
row,Compound,z-score
1,CCn1c(-c2csc(-c3ccc(Cl)cc3)n2)n[nH]c1=S,1.31
2,CC(=O)N1CCN(S(=O)(=O)c2cccc(C(=O)NC3CCCc4ccccc43)c2)CC1 (stereo unspecified),0.0317
3,Cc1ccc(NC(=O)CCn2cnc3cc(C)c(C)cc32)cc1,-0.642
4,C/C(CC(=O)Nc1ccccc1-c1ccccc1)=N\NC(=O)COc1ccc(C)cc1Br,0.458
5,O=C(O)CSc1cccc2cccnc12,-0.347 and 0.372
6,Cc1ccc(NC(=S)NNC(=O)c2ccccc2OC(F)F)cc1,0.966
7,Cc1ccccc1CSCC(=O)c1c(N)n(C)c(=O)n(C)c1=O,-0.253
8,CCc1ccc(NC(=O)CCn2ccnc2C)cc1,0.306
9,CCCC1Cc2c(sc(NC(=S)NC(=O)c3ccccc3)c2C#N)CO1 (stereo unspecified),0.489
10,COc1cccc(/C=N/NC(=O)c2nc(-c3ccccc3)cc(-c3ccccc3)n2)c1,-0.286
11,O=C(Cn1[nH]c(=O)c2ccccc2c1=O)NC1CCCCCC1,0.0122
12,COc1ccc(Cn2c(-c3ccco3)nc3oc4cc(OC)ccc4c(=O)c3c2=O)cc1,2.22
13,CCN(CC)CCCNC(=O)c1cc(-c2ccc(O)cc2)on1,0.686
14,O=C(Cc1cccs1)NNC(=S)NC(=O)c1ccccc1,0.646
15,CCOC(=O)c1sc2nc(CC(=O)OC)nc(NCc3ccco3)c2c1C,-0.245
16,CC(=O)Nc1c(C)ccc2nsnc12,0.0413
17,N=c1c2c3c(sc2ncn1Cc1ccccc1)CCCC3,0.187
18,COC(=O)c1ccccc1NC(=O)CSc1nnc(Cc2ccc(Cl)cc2)o1,-0.323
19,COCCN(C(=O)Cc1cccs1)C(C(=O)NCc1ccc(OC)cc1)c1ccccc1 (stereo unspecified),3.95 (active)
20,CCN(CC)S(=O)(=O)c1ccc(N2CCOCC2)c(NS(=O)(=O)c2ccc(C)cc2)c1,-0.152
21,COc1ccc2c(c1OC)C(=O)N1N=C(c3ccc(Br)cc3)CC21 (stereo unspecified),-1.04
22,CCOC(=O)c1c(C)n(C)c2ccc(O)c(CN3CCC(C)CC3)c12,3.63 (active)
23,CCOC(=O)c1c(C)[nH]c(C(=O)/C(C#N)=C/c2ccc(OC(F)F)c(OC)c2)c1C,-0.315

row,Compound,z-score
1,CC(C)c1ccc(-c2noc(C3CCCN(S(C)(=O)=O)C3)n2)cc1 (stereo unspecified),5.82 (active)
2,O=C(CNC(=O)c1cccc(F)c1)OCc1cc(=O)n2cc(Br)ccc2n1,-0.354
3,Cc1ccc(Cn2c(SCC(C)C)nc3c2c(=O)[nH]c(=O)n3C)cc1,-0.876
4,Cc1csc(NC(=O)C2CCCC2)n1,0.0786
5,Cc1ccc(S(=O)(=O)CC(=O)Nc2ccc(S(=O)(=O)Nc3onc(C)c3C)cc2)cc1,2.41
6,CCOC(=O)c1cc2c(nc1N)CC(C)(CC)OC2 (stereo unspecified),-0.0521
7,O=C(COC(=O)Cc1c(Cl)cccc1Cl)Nc1ccc(OC(F)(F)F)cc1,0.262
8,O=C(NC(=S)Nn1cnc2c(cnn2-c2ccccc2)c1=O)c1ccc(Oc2ccccc2)cc1,2.08
9,Cc1cc(C)cc(NC(=O)CSc2nc3[nH]ncc3c(=O)[nH]2)c1,-0.54
10,CCOC(=O)c1c(-c2ccccc2)csc1NC(=S)NC,7.44 (active)
11,COc1ccc(-c2nnn(CCc3nn[nH]n3)n2)cc1,-0.103
12,S=C(NCC1CCCO1)Nc1ccc(Cl)cc1Cl (stereo unspecified),0.145
13,O=C(Cc1ccccc1)NC(=S)Nc1cccc(C(F)(F)F)c1,4.01 (active)
14,CCCOc1c(Br)cc(/C=N/O)cc1OC,-0.858
15,Cc1c(NC(=O)/C(C#N)=C/c2c(Oc3ccccc3)nc3ccccn3c2=O)c(=O)n(-c2ccccc2)n1C,1.16
16,CCOC(=O)c1cc(-c2ccc(Cl)cc2)nc2c1c(C)nn2CCC#N,3.13 (active)
17,CN(C)S(=O)(=O)c1cccc(NC(=O)COC(=O)CCC(=O)c2ccc(F)cc2)c1,-0.326
18,CC(=O)Nc1ccc(OC(=O)c2cc3cc(Br)cc(Br)c3oc2=O)cc1,-0.128
19,COc1ccc(/C=N\N=C2/SC(CC(=O)O)C(=O)N2c2ccc(O)cc2)cc1OC (stereo unspecified),-0.0449
20,O/N=C/c1cc(Cl)ccc1OCc1ccccc1Cl,-0.352
21,O=c1c2c3c(sc2nc2n1CCCC2)CCCCC3,-0.277
22,Cc1cc(-c2n[nH]c(=S)n2/N=C/c2ccc(Br)s2)n[nH]1,4.55 (active)
23,O=C1NC(=O)[C@@H]2C3c4ccccc4C=CN3[C@H](C(=O)c3cccs3)[C@H]12 (stereo partly specified),-0.687

row,Compound,z-score
1,Cc1cccc(C)c1NC(=O)C(NC(=O)c1ccccn1)c1ccc([N+](=O)[O-])cc1 (stereo unspecified),2.97
2,Cc1cc(NC(=O)c2cccc(S(=O)(=O)N3CCCCCC3)c2)no1,0.223
3,CCCCC(=O)Nc1ccc(C(=O)Nc2cccnc2)cc1,0.0123
4,CNC(=S)N(Cc1ccc2c(c1)OCO2)C1CC(=O)N(c2ccc(F)cc2)C1=O (stereo unspecified),0.0865
5,O=C(Nc1ccccc1Sc1ccccc1)C1CCCO1 (stereo unspecified),-0.775
6,O=C(CSc1nnc(CN2CCOCC2)n1-c1ccc(Cl)cc1)Nc1cc(Cl)ccc1O,-0.794
7,N#C/C(=C\c1c(N(Cc2ccccc2)Cc2ccccc2)nc2ccccn2c1=O)C(N)=O,-1.96
8,C=C(C)C1CC=C(CN2CCC(C(=O)OCC)CC2)CC1 (stereo unspecified),0.503
9,CN1C(=O)CSC1=NCC12CC3CC(CC(C3)C1)C2,-0.123
10,Cc1cc(N2CCOCC2)nc2ccccc12,-0.0968
11,c1ccc(-c2nnc3ccc(N4CCCC4)nn23)cc1,-4.38 (active)
12,O=C(CNC1CCCCCC1)Nc1ccccc1N1CCCCC1,-0.23
13,C=CCn1c(=NC(=O)c2ccco2)sc2cc(C(=O)OC)ccc21,0.103
14,CSc1cccc(NC(=O)CN(c2ccc(C)cc2C)S(C)(=O)=O)c1,3.01 (active)
15,COc1cc(CN2CCCC(C)C2)cc([N+](=O)[O-])c1O (stereo unspecified),-0.494
16,N#Cc1nc(COc2cccc(Cl)c2)oc1N1CCCC1,-0.382
17,CCOc1ccc(NC(=O)Nc2ccc3nccnc3c2)cc1,-0.163
18,C=CCn1c(SCC(=O)NCCC2=CCCCC2)nc2ccc(Cl)cc2c1=O,-0.151
19,CC(Nc1ccc(Br)cc1)C(=O)N/N=C/c1ccccc1OCc1ccccc1 (stereo unspecified),-0.283
20,COc1ccc(OC(C)C(=O)Nc2ccccc2C(F)(F)F)cc1 (stereo unspecified),-0.114
21,O=C(CCS(=O)(=O)Cc1ccccc1)N1CCc2ccccc2C1,-0.136
22,COC(=O)c1sc2nc(SCc3ccccc3C#N)n(N)c(=O)c2c1C,0.247
23,O=C1CC(C(=O)Nc2ccccc2)C2(CCCCC2)O1 (stereo unspecified),-0.333

row,Compound,z-score
1,Oc1ccc(N=Nc2c(O)ccc3ccccc23)cc1,-0.0552
2,CN1CCN(CC(O)COCc2ccc3c(c2)OCO3)CC1 (stereo unspecified),0.1
3,Cc1ccc(-c2nc3ccccc3o2)cc1NC(=S)NC(=O)c1cc2ccccc2o1,2.35
4,CCOC(=O)c1cc(C(C)=O)c(=O)n(C)c1N,-0.198
5,Cc1cc(C)c2c(=O)n(CC(=O)N3CCC(N4CCCCC4)CC3)sc2n1,-0.421
6,CCOc1ccc(CN(Cc2ccco2)S(=O)(=O)c2ccc(-n3cnnn3)c(OC)c2)cc1,2.75
7,CCOC(=O)Nc1sc2c(c1C#N)CCC(C)C2 (stereo unspecified),-0.505
8,COc1ccc(/C=C2\CCCC(C(=O)C(F)(F)F)=C2O)cc1,2.59
9,N#CCN1C(=S)N=C(Nc2cccc(Cl)c2)C12CCCCC2,2.57
10,O=C(O)C1C2C=CC(C2)C1C(=O)NCCc1cccc(Cl)c1 (stereo unspecified),6.03 (active)
11,Oc1oc(-c2ccccc2)nc1C=Nc1cccc2ccccc12,-0.00127
12,Cc1ccc(S(=O)(=O)CC(=O)Nc2nc(-c3ccccc3)cs2)cc1,1.27
13,CC(C)Cc1nc(N2CCOCC2)c(C#N)c2c1COC(C)(C)C2,2.42
14,CCOC(=O)CC1ON(C)C(=O)N1c1ccc([N+](=O)[O-])cc1 (stereo unspecified),0.0464
15,Cc1ccc(NC(=O)C(NC2CCCc3ccccc32)c2ccccc2)cc1Cl (stereo unspecified),-0.174
16,CC(=NCCCN(C)C)C1=C(O)c2ccccc2C1=O,0.45
17,O=C(NNC(=S)NC(=O)c1ccccc1[N+](=O)[O-])c1ccccc1Cl,-0.333
18,Cc1ccc(Cl)cc1N1CCN(C(=O)CSc2nnc3n2C(C)(C)Cc2ccccc2-3)CC1,1.18
19,CC1Cc2ccccc2N1C(=O)CCNS(=O)(=O)c1ccc2c(c1)CCC(=O)N2 (stereo unspecified),-0.0721
20,CCCCNC(=S)NC(=O)c1ccccc1Br,6.17 (active)
21,OC(CCN1CCOCC1)(c1ccc(Cl)cc1)C1CCCCC1 (stereo unspecified),-0.807
22,O=C1CC(C(F)(F)C(F)(F)C(F)(F)F)=Nc2ccccc2N1,3.4 (active)
23,COc1ccc(-c2nnn(CC(=O)N3CCN(c4ccccc4OC)CC3)n2)cc1,-0.289

row,Compound,z-score
1,CC1SCC(=O)N(CC(=O)NCc2ccccc2)C1=O (stereo unspecified),-0.233
2,O=C(CNc1n[nH]c(=O)[nH]c1=O)N/N=C/c1cccnc1,-0.114
3,CCOc1cc(-c2nc(-c3cc(OC)c(OC)c(OC)c3)no2)cc(OCC)c1OCC,0.87
4,CCOC(=O)c1c(C)n(C)c2ccc(O)c(CN3CCCCC3)c12,0.782
5,COc1ccc(CNC(=O)C2CCN(S(=O)(=O)c3c(C)n[nH]c3C)CC2)cc1,-0.115
6,COC(=O)c1c(NS(C)(=O)=O)sc2c1CCCC2,0.0189
7,CC1(C)CC(=O)c2cn3nc(C(F)(F)F)nc3nc2C1,-0.129
8,CC1=NNC(=O)C1CCC(=O)N/N=C/C(Br)=C/c1ccccc1 (stereo unspecified),-0.0952
9,O=C1OC2(CCCCC2)OC(=O)C1=CNc1ccc2c(c1)OCO2,0.207
10,O=C(O)CCC(=O)NC1CCCCC1,-0.0259
11,COc1cccc(C(=O)NC(=S)Nc2ccc3c4c(cccc24)CC3)c1,2.83
12,CNc1ccc(Br)cc(C(=O)/C=C/c2ccc3c(c2)OCO3)c1=O,0.111
13,COC(=O)c1cc(=O)n(CCc2ccccc2F)c(=Nc2ccc(F)c(Cl)c2)s1,-0.11
14,Cc1ccc(-c2nnn(CC(=O)N(c3ccccc3)C(C(=O)NC(C)(C)C)c3cccs3)n2)o1 (stereo unspecified),-0.243
15,Cc1c(C)n(C)c2ccc(C(=O)Nc3cccc4ccccc34)cc12,0.368
16,COc1cc(/C=N/NC(=O)COc2c(C)cc([N+](=O)[O-])cc2C)ccc1OC(=O)c1ccccc1,-0.81
17,Cc1ccc(NC(=S)NCCO)c(C)c1,-0.044
18,CCN=c1scc(C)n1/N=C/c1ccc(O)c(O)c1O,-0.528
19,Clc1ccccc1CN(Cc1ccccc1)C(c1cccs1)c1nnnn1C1CCCC1 (stereo unspecified),-0.135

# From PubChem BioAssay AID488969 (Vanderbilt High Throughput Screening Facility, 2010)
